In all, about 220,000 compounds went through this assay and fewer than 10 were called active. Roughly 92% stayed inconclusive and do not appear here. The rule behind the calls is not given here. Only a sample is shown.
Molecular target: Guanine nucleotide-binding protein G(o) subunit alpha (Homo sapiens) + Regulator of G-protein signaling 19 (Homo sapiens) (UniProt P09471+P49795)
Experiment: regulators of RGS19 binding to Galphao, biochemical, multiplexed bead flow cytometry (AID 1440);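 note: fluorescent Galpha o activated by aluminum fluoride binding bead-coupled RGS19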
Settings: at 10 µM

Sequence of Guanine nucleotide-binding protein G(o) subunit alpha (Homo sapiens) + Regulator of G-protein signaling 19 (Homo sapiens) (P09471 whole entry, looked up): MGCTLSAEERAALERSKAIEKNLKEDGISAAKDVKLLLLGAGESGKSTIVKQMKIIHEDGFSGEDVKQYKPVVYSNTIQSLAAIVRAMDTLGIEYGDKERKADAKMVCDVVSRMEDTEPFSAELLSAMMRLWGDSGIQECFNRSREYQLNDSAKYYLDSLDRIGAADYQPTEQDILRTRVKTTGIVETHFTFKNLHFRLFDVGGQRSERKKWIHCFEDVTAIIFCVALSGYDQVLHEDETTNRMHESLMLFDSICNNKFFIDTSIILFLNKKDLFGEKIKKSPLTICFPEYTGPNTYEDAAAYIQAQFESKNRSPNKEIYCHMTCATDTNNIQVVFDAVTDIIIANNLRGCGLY
Sequence of Guanine nucleotide-binding protein G(o) subunit alpha (Homo sapiens) + Regulator of G-protein signaling 19 (Homo sapiens) (P49795 whole entry, looked up): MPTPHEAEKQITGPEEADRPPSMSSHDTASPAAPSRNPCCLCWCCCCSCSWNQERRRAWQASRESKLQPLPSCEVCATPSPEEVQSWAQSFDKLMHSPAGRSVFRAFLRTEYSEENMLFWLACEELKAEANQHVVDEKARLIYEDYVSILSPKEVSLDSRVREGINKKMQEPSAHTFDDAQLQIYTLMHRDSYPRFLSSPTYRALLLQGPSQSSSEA

Row | SMILES | binding response (% of control) [%]
1 | COC(/C=C/Nc1ccc(C)cc1)=C(C#N)C#N | 71.7
2 | COc1ccccc1/C=C/C(=O)OCC(=O)c1c(N)n(C)c(=O)n(C)c1=O | 109
3 | CCN(CC(=O)Nc1ccccc1OC)C(=O)C1CC2C=CC1C2 (stereo not drawn) | 180
4 | CCN(CC)C(=O)c1sc(NC(=O)c2cccnc2)c(C(=O)OC)c1C | 128
5 | CN1C(=O)C2(N=c3ccccc3=N2)c2ccccc21 | 103
6 | CS(=O)(=O)N1CCN(C(=O)c2cc(-c3cccs3)nc3ccccc23)CC1 | 103
7 | O=C(O)c1cc(-c2ccccn2)n[nH]1 | 106
8 | Cc1cc(C)cc(-n2c(C)c3c(C)nnc(C)c3c2C)c1 | 121
9 | OC1C2(Cc3ccccc3)CN3CCN(C2)CC1(Cc1ccccc1)C3 (stereo not drawn) | 71.2
10 | COc1cc(S(=O)(=O)NCCc2ccc3c(c2)OCO3)ccc1-n1cnnn1 | 25.7
11 | COC(=O)c1ccccc1OC(=O)c1ccc(Br)o1 | 102
12 | CC(C)CNC(=O)COC(=O)c1ccc(Cl)c(S(N)(=O)=O)c1 | 107
13 | O=C(Nc1ccccc1N1CCOCC1)c1cccc([N+](=O)[O-])c1 | 123
14 | O=C(Nc1cccc(-c2cnc3ccccc3n2)c1)c1ccco1 | 147
15 | COc1ccccc1N(C(C)=O)C1SC(=O)N(c2ccccc2)C1=O (stereo not drawn) | 70.1
16 | CCOC(=O)N1CCN(C(=O)CCNS(=O)(=O)c2cc(Br)cnc2N)CC1 | 93.9
17 | Cc1ccc(S(=O)(=O)N(Cc2ccccc2)Cc2ccco2)cc1 | 92.7
18 | COc1cc(/C=N/NC(=O)Cc2ccccc2)ccc1Oc1ccc([N+](=O)[O-])cc1[N+](=O)[O-] | 107
19 | CCOCCCNC(=O)C(c1ccccc1)N(Cc1cccs1)C(=O)CNC(=O)c1ccccc1 (stereo not drawn) | 222
20 | O=C1CC2(CON=C2c2ccc(F)cc2)C(=O)N1c1ccc(F)cc1 (stereo not drawn) | 72.5
21 | CCOC(=O)C(=O)Nc1ccccc1C(=O)Nc1ccc(OC)cc1 | 101
22 | CCC(C)[C@H](NC(=O)N1CCCC1)C(=O)OC (stereo partly drawn) | 117

Row | SMILES | binding response (% of control) [%]
23 | COc1ccc(C)cc1S(=O)(=O)N(CC(=O)O)c1ccc(F)cc1 | 102
24 | CCOC(=O)C1=C(c2ccccc2)OC(N)=C(C#N)C1C(C)C (stereo not drawn) | 109
25 | CS(=O)(=O)N1CCCC(C(=O)NCCc2ccccc2)C1 (stereo not drawn) | 71.4
26 | O=C(NC1(C(F)(F)F)C(=O)Nc2c1c(=O)[nH]c(=O)n2Cc1ccccc1)c1ccc(Cl)cc1 (stereo not drawn) | 108
27 | COC(=O)CCN(c1ccccc1)S(=O)(=O)c1ccc(OC)cc1 | 38.5
28 | CNC(=O)c1c(N)sc2c1CCCCC2 | 60.7
29 | COC(=O)c1ccccc1NC(=S)NC(=O)COc1ccc(C(C)C)cc1 | 284
30 | CCNC(=S)NNC(=O)Nc1ccccc1 | 89.6
31 | COC(=O)c1cn(NC(=O)C2COc3ccccc3O2)c(=O)c2ccccc12 (stereo not drawn) | 40.7
32 | O=C(COc1ccc2ccccc2c1)Nc1cccc2cccnc12 | 110
33 | COc1ccc(NC(=O)CCNS(=O)(=O)c2ccc(Br)s2)cc1 | 110
34 | Cc1ccc(S(=O)(=O)N2CC3(C)CN(S(=O)(=O)c4ccc(C)cc4)CC(C)(C2)C3=O)cc1 | 103
35 | Cc1cc(C)nc(SCC(=O)Nc2ncc3c(n2)CC(C)(C)CC3=O)n1 | 62.4
36 | Cc1cc(NC(=O)Cn2c(=O)c3c(ncn3CCC(C)C)n(Cc3ccccc3)c2=O)no1 | 106
37 | O=c1c(Cc2ccc(Cl)cc2Cl)c(O)ccn1Cc1ccc(Cl)cc1 | 97.7
38 | CCOc1c2ccc(C(=O)NCc3ccc(OC)cc3)cc2nn1CCOC | 92.2
39 | O=C(Nc1cccnc1)C1CCCN1S(=O)(=O)c1ccc(Cl)c(Cl)c1 (stereo not drawn) | 114
40 | COc1ccccc1CNc1ccc(C(=O)O)cc1 | 121
41 | COc1ccc(OC)c(C2C(C#N)=C(N)Oc3c2c(C)nn3-c2cccc(Cl)c2)c1 (stereo not drawn) | 96.4
42 | Cc1ccc2c(CN3CCN(CCO)CC3)cc(=O)oc2c1C | 111
43 | CCN1CCCC1CNC(=O)C(NC(=O)C1CCC(C)CC1)C(C)C (stereo not drawn) | 107
44 | O=C(CN1C(=O)S/C(=C/c2cccs2)C1=O)N1CCOCC1 | 99.9

Row | SMILES | binding response (% of control) [%]
45 | CCOCCCNC(=O)C(c1ccc(Cl)cc1)N(Cc1cccs1)C(=O)CNC(C)=O (stereo not drawn) | 90
46 | Cc1ccc(-c2cnc(N)n2C)cc1C | 94.5
47 | CCc1ccc(OC)c(S(=O)(=O)NCCOc2ccccc2)c1 | 41.2
48 | Fc1ccc(CNC(=S)Nc2ccccc2Cl)cc1 | -28
49 | COC(=O)CCC(=O)Nc1cccc(C(=O)Nc2cccc(Cl)c2)c1 | 100
50 | Cc1ccc(NC(=O)c2cc(-n3cnnc3)ccc2Cl)cc1 | 100
51 | CC1(C)CC(=O)C(C(=S)Nc2ccccc2)=C(NCCN2CCOCC2)C1 | 118
52 | Cc1ccc(Cn2ncn3c(cc4ccccc43)c2=O)cc1 | 87.2
53 | O=C(NCc1ccco1)C1CCN(S(=O)(=O)N2CCC3(CC2)OCCO3)CC1 | 45.9
54 | CCOc1ccc(C2NC(=O)c3sc(=S)n(-c4ccccc4)c3N2)cc1 (stereo not drawn) | 87.5
55 | Cc1ccccc1-n1nc(C)c2cc(C(=O)N3CCN(S(=O)(=O)c4ccc(Cl)cc4)CC3)sc21 | 94.8
56 | O=C(Nc1cccc(C(F)(F)F)c1)c1cc2c(s1)-c1ccccc1OC2 | 119
57 | COc1ccc2cnnc(SCC(=O)Nc3ccccc3)c2c1OC | 118
58 | CCCCN(CC(=O)Nc1c(C)cccc1CC)C(=O)SCC | 101
59 | Cc1ccc(C)c(Cn2nnc3c(=O)[nH]c(C4CCCN(C(=O)C5CCCCC5)C4)nc32)c1 (stereo not drawn) | 109
60 | COC(=O)c1cc(OC)c(OC)cc1NC(=O)CCC1CCCC1 | 107
61 | COc1ccc(CC(=O)OCc2cc3ccccc3[nH]c2=O)cc1 | 90.7
62 | Cc1cc(NC(=O)c2cnn3c(C(F)(F)F)cc(-c4ccccc4)nc23)no1 | 103
63 | O=C(CN1C(=O)C2C3C=CC(C3)C2C1=O)Nc1cccc2c1CCCC2 (stereo not drawn) | 187
64 | Nc1c2c(nc3ccn(Cc4ccccc4)c(=O)c13)CCC2 | 72.4
65 | COC(=O)CSc1nnnn1-c1cccc2ccccc12 | 106
66 | CN(CCCC(=O)NCc1ccco1)S(=O)(=O)c1ccccc1 | 98.9

Row | SMILES | binding response (% of control) [%]
67 | Fc1ccccc1OCCSc1nnnn1-c1ccccc1 | 25.6
68 | O=C(c1ccco1)N1CCC(c2nc(-c3ccc(F)cc3)no2)CC1 | 75.6
69 | COc1ccc(-c2nc(-c3cccs3)c(-c3cccs3)[nH]2)cc1O | 102
70 | Cc1cccc(NC(=S)NC2CC3CCC(C2)N3Cc2ccco2)c1 (stereo not drawn) | 113
71 | CC(NC(=O)Nc1ccc(F)cc1F)c1ccncc1 (stereo not drawn) | 70.2
72 | CCOc1ccc(-c2c(C(=O)N/N=C/c3ccccc3)nnn2-c2nonc2N)cc1 | 91.3
73 | CCCN(CCC)CCOc1cc(C)ccc1C(C)C | 116
74 | CC(C)C(CC(=O)NCc1ccco1)c1ccco1 (stereo not drawn) | 172
75 | CCOc1ccc(NC(=O)CSc2nc3ccccc3c(=O)n2CCNC(C)=O)cc1 | 97.9
76 | O=C(NN=C1CCCCC1)c1ccccc1OCc1ccc(F)cc1 | 118
77 | Cc1nc2ccccc2c(=O)n1NC(=O)COc1ccccc1 | 103
78 | CC(C)(C)NC(=O)c1ccc2nsnc2c1 | 141
79 | O=C(Nc1nc(N2C(=O)c3ccccc3C2=O)n(-c2ccccc2)n1)c1ccccc1 | -19.9
80 | Cn1c(Cl)cnc1C(O)c1ccccc1 (stereo not drawn) | 105
81 | Cc1c(Br)c(C(F)(F)F)nn1CC(=O)N1CCCC1 | 99.7
82 | CCOC(=O)c1[nH]nc(-c2cc(CC)c(O)cc2O)c1-c1cscn1 | 56.9
83 | CC(=O)N(c1ccc(C(C)C)cc1)C1C=CS(=O)(=O)C1 (stereo not drawn) | 103
84 | CCCCC(=O)Nc1nc(C)c(-c2csc(Nc3cc(Cl)ccc3OC)n2)s1 | 148
85 | COc1cccc(OC)c1C(=O)Nc1ccc(NC(=O)c2ccco2)cc1 | 112
86 | CCOC(=O)C1=C(c2ccccc2)NC(=O)NC1c1ccc(OCC#N)c(OC)c1 (stereo not drawn) | 119
87 | CCOC(=O)C1Cn2c(nc3c(c2=O)C2(CCCC2)Cc2ccccc2-3)S1 (stereo not drawn) | 102
88 | CCOC(=O)N1CCC(NC(=O)CCCN2C(=O)CSc3ncccc32)CC1 | 353

Reference: PubChem BioAssay AID1440 (NMMLSC, 2008)
